Several values for one entry are separate records, joined by “and”; a condition that tells them apart may be missing. Equal values may be shown once. Results filed as inconclusive are left out. Activity calls are given as the source filed them. Unless noted, calls come from the whole dose curve; as a rule, active = well fitted curve in the direction sought with a large enough effect; inconclusive = small, poorly fitted or top-dose-only effect, or another doubt; inactive = no such curve, though single readings can be large; an effect the other way counts as inactive or inconclusive.
Tests used:
[1] = Cell Viability - Mesenchymal (AID 546);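 note: cells exposed to compound for 40 hours before reading; 0% = DMSO only and -100% = 100 µM tamoxifen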
Method in brief: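 Human kidney mesenchymal cells from normal renal glomeruli, 1000 cells/well, rested 5 hr at 37 °C, then treated 40 hr at 37 °C in complete medium. Cellular ATP read by CellTiter-Glo luminescence; AC50 from Hill-equation fits.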

[2] = Cellular Toxicity (caspase-3) HepG2 (AID 654);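 note: cells exposed to compound for 16 hours before reading; 0% = DMSO alone and 100% = caspase signal from 100 µM tamoxifen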
Method in brief: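 qHTS, HepG2, 1500 cells/well, complete medium; cpd 16 h 37 °C; Caspase-Glo 3/7, 20 min RT; lum. Norm: DMSO vs 100 uM tamoxifen; AC50 Hill fit.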

[3] = Cellular Toxicity (caspase-3) Jurkat (AID 655);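 note: cells exposed to compound for 16 h at 37 °C before reading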
Method in brief: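 Jurkat cells (5000/well) in complete medium were treated with compounds for 16 hr at 37 °C, then Caspase-Glo 3/7 luminescence was read after 20 min at room temperature. Data normalized to DMSO (basal) and 100 uM tamoxifen (100%); AC50 from Hill fit.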

[4] = Cellular Toxicity (caspase-3) HUV-EC-C (AID 656);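 note: 0% = DMSO basal and 100% = 100 µM tamoxifen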
Method in brief: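 HUV-EC-C endothelial cells, 1000/well, were pre-incubated 5 hr at 37°C, then exposed to compounds for 16 hr at 37°C. Caspase-Glo 3/7 luminescence was read after 20 min at room temperature. AC50 came from Hill fits, normalized to DMSO and 100 uM tamoxifen.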

[5] = Cellular Toxicity (caspase-3) SHSY5Y (AID 657)
Method in brief: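 SH-SY5Y human neuroblastoma cells (1500/well) were treated with compounds for 16 h at 37 °C, then Caspase-Glo 3/7 luminescence was read after 1 h at room temperature. Data normalized to DMSO and 10 uM staurosporine; AC50 from Hill fits.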

[6] = Cellular Toxicity (caspase-3) BJ (AID 658); details: Potency: caspase-3 activation;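 note: 0% = DMSO basal and 100% = 10 µM staurosporine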
Method in brief: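 BJ human foreskin fibroblasts, 1000 cells/well, treated 16 hours at 37 °C in complete medium; caspase 3/7 activity by Caspase-Glo luminescence after 1 hr at room temperature. Normalized to DMSO and 10 uM staurosporine; AC50 from Hill fits.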

[7] = Cellular Toxicity (caspase-3) MRC-5 (AID 659); details: Potency: caspase-3 activation;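 note: 0% = DMSO basal and 100% = 10 µM staurosporine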
Method in brief: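 MRC-5 human normal lung fibroblasts, 1500 cells/well, treated 16 h at 37 °C in complete medium. Caspase 3/7 measured by Caspase-Glo luminescence after 1 h at room temperature. Normalized to DMSO and 10 uM staurosporine; AC50 from Hill fit.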

[8] = Cellular Toxicity (caspase-3) Mesangial (AID 660);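 note: combined caspase 3 and 7 activity read by Caspase-Glo luminescence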
Method in brief: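 Concentration-response qHTS: compound-induced rise in caspase 3/7 luminescence in human mesangial cells after 16 h, normalized to DMSO and 100 uM tamoxifen controls.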

[9] = Cellular Toxicity (caspase-3) SK-N-SH (AID 661); details: SK-N-SH caspase-3 activation, qHTS; caspase-3 activation: at 91.7 µM (top of the series), DMSO as zero, staurosporine as full;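 note: 0% = DMSO basal and 100% = 10 µM staurosporine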
Method in brief: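 Caspase 3/7 activation is measured as a luminescence increase from aminoluciferin released by substrate cleavage in SK-N-SH cells after 16 hr compound treatment; values are AC50 from concentration-response curves.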

[10] = Cellular Toxicity (caspase-3) H-4-II-E (AID 663);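 note: cells exposed to compound for 16 hr before readout; 0% = DMSO basal and 100% = 100 µM tamoxifen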
Method in brief: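 Rat hepatoma H-4-II-E cells (1500/well) plated 5 hr, then exposed to compound titrations for 16 hr at 37 °C. Caspase-Glo 3/7 luminescence read after 20 min at RT; data normalized to DMSO and 100 uM tamoxifen, AC50 from Hill fits.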

[11] = Cellular Toxicity (caspase-3) Hek293 (AID 664);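 note: cells exposed to compound for 16 h at 37 °C before readout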
Method in brief: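 Activation of caspase-3/7 is measured as increased luminescence from cleaved peptide-aminoluciferin substrate in HEK293 cells treated 16 hours at 37 °C. AC50 values come from Hill-equation fits of concentration-response data.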

[12] = Cellular Toxicity (caspase-3) N2a (AID 665);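 note: compound exposure lasted 16 h at 37 °C before readout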
Method in brief: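 Plated mouse neuroblastoma N2a cells received titrated compounds for 16 h in complete medium. Caspase activity was then detected with a peptide-aminoluciferin luminescent reagent.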

[13] = Cellular Toxicity (caspase-3) NIH 3T3 (AID 666);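 note: caspase signal read after 16 h compound exposure; 0% = DMSO basal and 100% = 100 µM tamoxifen stimulation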
Method in brief: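 Concentration-response qHTS in NIH 3T3 mouse fibroblasts scores caspase-3/7 activation as rising luminescence after 16 hr compound exposure. Signals are scaled between DMSO-only and 100 uM tamoxifen.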

[14] = Cellular Toxicity (caspase-3) Renal Proximal Tubule (AID 667); details: renal proximal tubule cells; at 91.7 µM (top of the series) unless noted;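 note: cells exposed to compound for 16 hours at 37 °C before detection; 0% = DMSO basal and 100% = 10 µM staurosporine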
Method in brief: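 Primary rat proximal tubule cells, 1000/well, 5 h plating at 37 °C, then compound 16 h at 37 °C. Caspase-Glo 3/7 reagent, 1 h RT, luminescence. Normalized to DMSO (basal) and 10 uM staurosporine (100%); Hill-fit AC50.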

[15] = target: Cytochrome P450 3A4 (Homo sapiens) (UniProt P08684); experiment: qHTS Assay for Inhibitors and Substrates of Cytochrome P450 3A4 (AID 884); note: % is set by controls: 0 for no effect and ±100 for the full control effect; nearly all actives have a fitted effect of over 50% in size
Sequence of Cytochrome P450 3A4 (Homo sapiens) (P08684 whole entry, looked up): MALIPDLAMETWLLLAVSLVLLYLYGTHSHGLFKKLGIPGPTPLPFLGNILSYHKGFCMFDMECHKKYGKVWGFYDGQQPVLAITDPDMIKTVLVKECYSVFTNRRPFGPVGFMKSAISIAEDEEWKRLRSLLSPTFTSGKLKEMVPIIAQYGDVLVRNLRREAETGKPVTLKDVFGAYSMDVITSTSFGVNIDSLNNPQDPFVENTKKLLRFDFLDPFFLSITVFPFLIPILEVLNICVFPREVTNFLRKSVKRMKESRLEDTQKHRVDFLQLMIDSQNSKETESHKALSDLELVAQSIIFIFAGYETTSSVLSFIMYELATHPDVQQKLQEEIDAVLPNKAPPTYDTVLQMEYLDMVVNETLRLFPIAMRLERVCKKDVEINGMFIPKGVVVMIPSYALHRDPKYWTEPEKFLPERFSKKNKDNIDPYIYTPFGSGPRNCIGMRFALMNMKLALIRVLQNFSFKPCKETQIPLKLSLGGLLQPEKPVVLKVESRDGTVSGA
Method in brief: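 20 nM human CYP3A4 with 25 uM Luciferin-PPXE (at KM) in 200 mM KPO4, preincubated 10 min with compound; NADPH regeneration started a 60 min RT reaction. Luciferin detected by luminescence, normalized to 57 uM ketoconazole as full inhibition.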

[16] = target: Cytochrome P450 2D6 (Homo sapiens) (UniProt P10635); experiment: qHTS Assay for Inhibitors and Substrates of Cytochrome P450 2D6 (AID 891);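 note: luciferin methyl ether substrate demethylated by CYP2D6 with NADPH regeneration; % is set by controls: 0 for no effect and ±100 for the full control effect; nearly all actives have a fitted effect of over 60% in size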
Sequence of Cytochrome P450 2D6 (Homo sapiens) (P10635 whole entry, looked up): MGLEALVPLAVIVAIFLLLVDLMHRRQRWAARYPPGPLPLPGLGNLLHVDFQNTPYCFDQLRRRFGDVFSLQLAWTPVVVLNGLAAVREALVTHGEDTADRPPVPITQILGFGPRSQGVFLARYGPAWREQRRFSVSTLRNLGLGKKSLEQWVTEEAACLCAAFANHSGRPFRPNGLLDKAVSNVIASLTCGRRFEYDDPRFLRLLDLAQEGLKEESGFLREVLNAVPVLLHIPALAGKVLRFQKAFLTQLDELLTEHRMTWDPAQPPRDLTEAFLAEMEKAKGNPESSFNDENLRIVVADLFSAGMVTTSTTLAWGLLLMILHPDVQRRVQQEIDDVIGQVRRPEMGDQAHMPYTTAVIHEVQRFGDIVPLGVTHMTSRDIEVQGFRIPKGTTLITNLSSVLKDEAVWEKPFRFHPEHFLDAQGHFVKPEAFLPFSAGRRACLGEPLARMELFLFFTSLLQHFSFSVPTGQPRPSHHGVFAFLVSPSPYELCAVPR
Method in brief: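 Human CYP2D6 (5 nM) with 30 uM Luciferin-ME EGE (at Km) in 100 mM KPO4, compound preincubated 10 min, then NADPH regeneration system for 60 min at room temperature. Luciferin read by luminescence; normalized to 1.43 uM quinidine.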

[17] = target: 3',5'-cyclic-AMP phosphodiesterase 4B (Homo sapiens) (UniProt Q07343); experiment: qHTS Assay for Inhibitors of PDE-IV (AID 607; active = well fitted activation curve with a large enough effect in the main read-out, with a control signal flat, not every such curve was filed as active; note: % of control where 0% means no effect)
Sequence of 3',5'-cyclic-AMP phosphodiesterase 4B (Homo sapiens) (Q07343 whole entry, looked up): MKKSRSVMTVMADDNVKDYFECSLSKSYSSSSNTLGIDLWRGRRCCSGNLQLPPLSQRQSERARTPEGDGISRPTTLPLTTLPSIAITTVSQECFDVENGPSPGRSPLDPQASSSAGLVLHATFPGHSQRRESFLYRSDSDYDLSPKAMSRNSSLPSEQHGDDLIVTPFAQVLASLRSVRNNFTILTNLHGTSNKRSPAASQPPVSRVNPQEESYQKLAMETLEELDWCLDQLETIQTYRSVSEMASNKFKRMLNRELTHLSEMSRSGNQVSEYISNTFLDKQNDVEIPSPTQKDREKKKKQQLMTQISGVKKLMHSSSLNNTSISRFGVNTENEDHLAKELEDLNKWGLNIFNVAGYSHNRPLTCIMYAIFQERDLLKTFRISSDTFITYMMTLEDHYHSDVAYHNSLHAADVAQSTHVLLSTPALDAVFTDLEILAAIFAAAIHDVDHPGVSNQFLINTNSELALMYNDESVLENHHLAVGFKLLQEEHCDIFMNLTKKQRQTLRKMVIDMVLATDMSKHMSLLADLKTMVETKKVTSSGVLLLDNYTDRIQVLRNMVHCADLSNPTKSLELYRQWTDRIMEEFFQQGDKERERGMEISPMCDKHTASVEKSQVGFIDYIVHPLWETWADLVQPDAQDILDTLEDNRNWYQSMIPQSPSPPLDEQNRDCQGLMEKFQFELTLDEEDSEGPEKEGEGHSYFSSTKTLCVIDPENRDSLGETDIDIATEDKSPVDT
Method in brief: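 Cell-based read-out of cAMP via a modified cyclic nucleotide-gated channel and membrane potential dye (535/590 nm) in HEK293 cells expressing PDE4 endogenously. Compounds tested up to 22.9 uM final; 100 uM RO 20-1724 reference.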

[18] = target: Guanine nucleotide-binding protein G(i) subunit alpha-1 (Homo sapiens) (UniProt P63096); experiment: qHTS Assay for Inhibitors of RGS12 GoLoco Motif Activity (Green Fluorophore) (AID 879);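 note: 0% = labeled peptide with Gαi1 and full inhibition = labeled peptide alone without protein; negative values mean loss of peptide binding seen as reduced polarization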
Sequence of Guanine nucleotide-binding protein G(i) subunit alpha-1 (Homo sapiens) (P63096 whole entry, looked up): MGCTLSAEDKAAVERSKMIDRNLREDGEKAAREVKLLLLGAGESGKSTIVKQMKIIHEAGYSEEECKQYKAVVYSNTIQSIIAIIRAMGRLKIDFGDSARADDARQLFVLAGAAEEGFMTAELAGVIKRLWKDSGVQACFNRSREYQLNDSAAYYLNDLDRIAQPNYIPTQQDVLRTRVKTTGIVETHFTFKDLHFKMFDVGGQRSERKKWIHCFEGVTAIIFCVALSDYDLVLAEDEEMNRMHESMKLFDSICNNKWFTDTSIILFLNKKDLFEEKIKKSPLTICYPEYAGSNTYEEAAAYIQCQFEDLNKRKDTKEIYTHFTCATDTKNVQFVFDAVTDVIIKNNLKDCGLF
Method in brief: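 Fluorescence polarization assay: 50 nM Gαi1 with 10 nM FITC-labeled RGS12 GoLoco peptide in 10 mM Tris pH 7.5, 150 mM NaCl, 0.1 mM GDP, 0.05% NP40, 10 min at room temperature with compound.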

[19] = target: Cytochrome P450 3A4 (Homo sapiens) (UniProt P08684); experiment: qHTS Assay for Activators of Cytochrome P450 3A4 (AID 885); note: nearly all actives have a fitted effect of over 65% in size
Method in brief: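 Signal was normalized against complete inhibition by 57 uM ketoconazole. The reaction used 20nM CYP3A4 with 25uM Luciferin-PPXE, 10-min compound preincubation and a 60-min NADPH-supported step at RT.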

O=C1CCO1
inactive: Potency [1] | outcome [2] | Potency [3] | outcome [4] | outcome [5] | Potency [6] | Potency [7] | outcome [8] | Potency [9] | outcome [10] | outcome [11] | outcome [12] | Potency [13] | caspase-3 activation [14] -9.04% [at 91.7 µM, primary cells freshly taken from rat, solvent-only wells 0%, staurosporine 100%] | Potency [15]

O=CC=O
inactive: Potency [1] | outcome [2] | Potency [3] | outcome [4] | outcome [5] | Potency [6] | Potency [7] | outcome [8] | Potency [9] | outcome [10] | outcome [11] | outcome [12] | Potency [13] | caspase-3 activation [14] -5.02% [at 91.7 µM, primary cells freshly taken from rat, solvent-only wells 0%, staurosporine 100%] | Potency [15]

[O]=[Cd]
inactive: Potency [1] | outcome [2] | Potency [3] | outcome [4] | outcome [5] | Potency [6] | Potency [7] | outcome [8] | Potency [9] | outcome [10] | outcome [11] | outcome [12] | Potency [13] | caspase-3 activation [14] 7.8% [at 91.7 µM, primary cells freshly taken from rat, solvent-only wells 0%, staurosporine 100%] | Potency [15]

COC1=CC(=O)O[C@@H](/C=C/c2ccccc2)C1
inactive: Potency [1] | outcome [2] | Potency [3] | outcome [4] | outcome [5] | Potency [6] | Potency [7] | outcome [8] | Potency [9] | outcome [10] | outcome [11] | outcome [12] | Potency [13] | caspase-3 activation [14] -6.32% | Potency [15]

CCCCCCCCOC(=O)c1ccccc1C(=O)OCCCCCCCC
inactive: Potency [1] | outcome [2] | Potency [3] | outcome [4] | outcome [5] | Potency [6] | Potency [7] | outcome [8] | Potency [9] | outcome [10] | outcome [11] | outcome [12] | Potency [13] | caspase-3 activation [14] -2.49% | Potency [15]

O=C(O)C(Cl)(Cl)Cl
inactive: Potency [1] | outcome [2] | Potency [3] | outcome [4] | outcome [5] | Potency [6] | Potency [7] | outcome [8] | Potency [9] | outcome [10] | outcome [11] | outcome [12] | Potency [13] | caspase-3 activation [14] -2.66% and 2.21% | Potency [15]

CC(C)(C)c1cc(O)ccc1O
inactive: Potency [1] | outcome [2] | Potency [3] | outcome [4] | outcome [5] | Potency [6] | Potency [7] | outcome [8] | Potency [9] | outcome [10] | outcome [11] | outcome [12] | Potency [13] | caspase-3 activation [14] -12.4% and -3.67% | Potency [15] | activity change, negative = inhibition [16] 11.9% [at 11.4 µM]

S=C=S
inactive: Potency [1] | outcome [2] | Potency [3] | outcome [4] | outcome [5] | Potency [6] | Potency [7] | outcome [8] | Potency [9] | outcome [10] | outcome [11] | outcome [12] | Potency [13] | caspase-3 activation [14] 4.15% [at 91.7 µM, primary cells freshly taken from rat, solvent-only wells 0%, staurosporine 100%] | Potency [15]

CCN(CCCl)Cc1ccccc1Br
inactive: Potency [17] | Potency [18]

COc1ccc2c(c1OC)C(=O)OC2C1c2cc3c(cc2CCN1C)OCO3 (stereo not drawn)
inactive: Potency [1] | outcome [2] | Potency [3] | outcome [4] | outcome [5] | Potency [6] | Potency [7] | outcome [8] | Potency [9] | outcome [10] | outcome [11] | outcome [12] | Potency [13] | caspase-3 activation [14] -5.84% | outcome [19]

CCOC(=O)c1ccccc1C(=O)OCC
inactive: Potency [1] | outcome [2] | Potency [3] | outcome [4] | outcome [5] | Potency [6] | Potency [7] | outcome [8] | Potency [9] | outcome [10] | outcome [11] | outcome [12] | Potency [13] | caspase-3 activation [14] 7.7% and 0.83% | Potency [15]

Source: PubChem BioAssay (NCATS)
